D1 agonist = activates the human D1 dopamine receptor; HEK293 T-REx D1 cells, calcium flux, agonist mode; activation, % at 2 µM; 360,000 tested, 1% active; in the data active = activation above about 30%; note: 0% is about no effect
Target sequence (P21728 whole entry, looked up): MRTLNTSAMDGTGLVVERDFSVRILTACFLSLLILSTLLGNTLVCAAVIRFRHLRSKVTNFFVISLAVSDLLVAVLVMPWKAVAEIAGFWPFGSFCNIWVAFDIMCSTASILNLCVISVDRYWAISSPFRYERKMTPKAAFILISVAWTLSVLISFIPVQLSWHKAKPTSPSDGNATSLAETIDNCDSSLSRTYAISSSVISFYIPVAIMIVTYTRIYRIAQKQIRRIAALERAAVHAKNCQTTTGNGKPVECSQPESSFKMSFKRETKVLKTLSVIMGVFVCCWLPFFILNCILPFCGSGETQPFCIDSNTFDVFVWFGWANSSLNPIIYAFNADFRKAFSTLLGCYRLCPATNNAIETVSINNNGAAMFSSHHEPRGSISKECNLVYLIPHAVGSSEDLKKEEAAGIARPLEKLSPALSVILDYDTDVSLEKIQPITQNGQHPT
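Inducible HEK293 T-REx D1 cells, force-coupled to calcium signalling, were plated at 4000 cells/well with tetracycline and held overnight at 30 C. After no-wash calcium dye loading, compound-evoked calcium rise over 180 s flagged agonists.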
TRPV1 potentiator = potentiators of human vanilloid receptor 1 (TRPV1) | AID 540277 | TRPV1-expressing cells, Fluo-8 calcium influx, capsaicin EC20 potentiation | Q8NER1 | 320,000 tested, 0.02% active | potentiation, % at 8.33 µM; in the data active = potentiation above about 80%; inconclusive = between about 30% and that limit; note: 0% is about no effect
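Cells expressing TRPV1 were dye-loaded with Fluo-8 and read kinetically: 10 s baseline, 3 min after compound (agonist portion), then 2 min after EC20 capsaicin (allosteric enhancer portion). Calcium-bound dye fluorescence at 480/520 nm.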
TRPV1 ag = human TRPV1 agonism | Q8NER1 | TRPV1-expressing cells, Fluo-8 calcium influx, agonist mode | activation, % at 8.33 µM | 320,000 tested, 0.19% active | AID 540275; in the data active = activation above about 80%; inconclusive = between about 30% and that limit; note: 0% is about no effect
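Fluo-8 calcium influx in TRPV1-expressing cells, kinetic read (ex 480/em 520 nm). Compound added and read 3 min for agonist activity, followed by capsaicin at EC20 final and 2 min further read for enhancement.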
D1 potentiator = potentiators of human D1 dopamine receptor | HEK293 TREx D1 cells, calcium flux, dopamine EC20 potentiation | potentiation, % at 10 µM | 360,000 tested, 0.036% active | AID 504651; in the data active = potentiation above about 30%; note: 0% is about no effect
D1 antagonist = blocks dopamine activation of the human D1 receptor | P21728 | HEK293 TREx D1 cells, calcium flux, dopamine EC80; hits give low values | activity change, negative = inhibition, % at 10 µM | 360,000 tested, 3.2% active | AID 504652; in the data active = activity change below about -30%; note: % is set by controls: 0 for no effect and ±100 for the full control effect
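Calcium flux readout: force-coupled, inducible Hek293 Trex D1 line, cells induced overnight at 30 C with tetracycline, dye-loaded 30–90 min at RT. Antagonism scored against EC80 dopamine challenge given 180 s after compound.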
The depositor's hits bear a star; ? = inconclusive; · = not tested or not shown; ! = not confirmed by another sample. Sampled rows, rich in hits. Any-hit rate of the full collection: about 4.2%.

SMILES	D1 agonist	TRPV1 potentiator	TRPV1 ag	D1 potentiator	D1 antagonist
C/C(=N\Nc1nc2ccccc2[nH]1)c1ccc(C)o1	3	-10	3	-9	-52*
C/C(=N\NC(=O)c1cc(Br)ccc1O)c1cccs1	32*	8	-1	-8	-12
CCO/N=C/C(=O)Nc1ccc(F)cc1F	0	-15	2	-2	-75*
CC(NC(=O)c1ccc(=O)oc1)c1ccccc1 (stereo unspecified)	1	8	0	-8	-34*
Cc1nc(NC(=O)c2ccco2)sc1C(=O)O	2	9	1	-4	-35*
CS(=O)(=O)c1ccccc1C(=O)Nc1ccccc1Cc1ccccc1	0	-6	0	0	4
Clc1ccc(CSc2ccc(-c3cccs3)nn2)cc1	17	·	·	-9	-15
COc1ccc(CNC(=O)c2ccc(CS(=O)Cc3ccccc3Cl)o2)cc1 (stereo unspecified)	2	·	·	-3	6
CCc1c(C)c2cc3c(c(C)c2oc1=O)OCN(CCc1ccccc1F)C3	0	·	·	0	-7
CCCC1(c2ccccc2)NC(=O)N(CC(=O)Nc2cc(OC)cc(OC)c2)C1=O (stereo unspecified)	35*	17	-1	·	7
Cc1nnc(SCC(=O)NC2CCCc3c2cnn3-c2ccc(F)cc2F)o1 (stereo unspecified)	0	20	3	-8	12
O=C(c1cc2ncc(CCCl)cn2n1)N1CCCCCC1	2	7	5	-4	-48*
COc1cc(NC(=O)CN2c3ccccc3S(=O)(=O)c3ccccc32)cc(OC)c1	6	·	·	-3	25
Cc1ccc(C)c(N2CCN(C(=O)C(C)n3nc(C)c4sc5ccccc5c4c3=O)CC2)c1 (stereo unspecified)	4	·	·	-3	-11
Nc1ccc(-c2c3ccc(=O)cc-3oc3cc(O)ccc23)c(C(=O)O)c1	355*	1	-5	1	0
O=C(Nc1ccc(F)c(Cl)c1)C1CCN(S(=O)(=O)c2ccc3c(c2)CCCN3C(=O)C2CCC2)CC1	1	·	·	-5	-15
CCn1cc(CN2CCC(C(=O)Nc3cccc(-c4cccc(F)c4)c3)CC2)cn1	18	12	1	-10	-38*
Cn1nnnc1Sc1ncnc2scc(-c3ccccc3F)c12	0	·	·	-2	14
Oc1ccccc1N1CCN(C(=S)Nc2ccc(SC(F)F)cc2)CC1	4	-13	?	2	-15
Cc1ccc(CN(C(=O)COc2ccccc2Cl)c2ccccn2)o1	-1	·	·	-1	2
CC(=O)Nc1ccc(S(=O)(=O)N2CCN(CCc3ccccc3)CC2)cc1	4	8	-4	-6	-33*
CCOC(=O)c1nn(-c2ccc(C)cc2)c(=O)cc1OCC(=O)Nc1cccc(C)c1	7	-16	5	-11	0
Cc1csc2ncc(C(=O)NCc3ccccc3Cl)c(=O)n12	1	0	0	-4	-34*
O=C(O)CNC(=O)CC1S/C(=N/N=C2/NC(=O)CS2)NC1=O (stereo unspecified)	7	1	0	-5	-30*
O=S(=O)(c1ccc(-c2cnc(C3CC3)o2)cc1)N1CCN(c2cccc(Cl)c2)CC1	1	·	·	0	-3
SMILES	D1 agonist	TRPV1 potentiator	TRPV1 ag	D1 potentiator	D1 antagonist
CCCCn1nc(-c2ccccc2)c2nc3ccccc3nc21	51*	-13	?	2	-8
N[C@H](CSCc1ccccc1)C(=O)Nc1ccc([N+](=O)[O-])cc1	7	-24	?	-7	-33*
CCOC(=O)CC(NC(=O)Cn1nnc(-c2ccccc2Cl)n1)c1ccc(OC)cc1 (stereo unspecified)	65*!	-3	4	-4	-10
O=C(c1cc2ccccc2oc1=O)N1CCN(c2ccc(F)cc2)CC1	0	·	·	3	-10
CCOC(=O)c1cccc(NC(=O)CCNS(=O)(=O)c2cccc3nonc23)c1	0	1	2	-6	4
C=CCSc1nnc(C)c(/C=C/Nc2ccc(Cl)cc2)n1	74*	-1	5	-2	-5
O=S(=O)(Nc1cccnc1)c1cccc2ccccc12	-1	25	2	1	24
Cc1cc(Cl)cc(Cl)c1OCCOCCN(C)C	4	-7	-3	-5	-5
CCOC(=O)N1CCN(C(=O)COc2ccc3c(c2)C(=O)CC2(CCN(C(C)=O)CC2)O3)CC1	4	-9	-3	-2	0
O=C(NCc1cccnc1)c1ccc(CS(=O)(=O)Cc2ccc(Cl)cc2)o1	3	-13	1	0	-4
COc1ccc(NC(=O)c2cc3nc(-c4ccc(C)c(C)c4)cc(C(F)(F)F)n3n2)cc1	-1	·	·	8	4
CCc1ccc(-c2cc(C)no2)cc1S(=O)(=O)NCCCN1CCN(c2ccccc2)CC1	17	16	17	-6	-67*
C/C(=N\Nc1ncnc2sc(C)c(C)c12)c1ccccn1	281*	7	88*	7	6
CCOc1cc(CNCC(C)C)c(Cl)cc1OCC(=O)Nc1ccccc1	-1	17	12	2	·
CCOC(=O)c1c(S(=O)(=O)NCC(=O)N2CCN(c3ccccc3OC)CC2)c(C)n(C)c1C	0	?	1	3	-32*!
COc1ccc(C)cc1NC(=O)c1ccc2nc(Cc3ccccc3)oc2c1	8	·	·	-4	-7
CCn1ccnc1CN(C)C(=O)c1ccc(OC2CCN(CCc3ccccc3)CC2)cc1	3	-16	3	0	-22
COc1ccc(C(=O)c2ccc(Br)cc2)c2ccccc12	0	-14	-2	-6	-40*
Cc1cccc(NC(=O)CCNS(=O)(=O)c2cccc3nonc23)c1	3	-7	5	-3	-50*!
CCOC(=O)N1CCN(C(=O)CCn2c(=O)[nH]c3ccsc3c2=O)CC1	3	0	2	-5	14
CCN1CCN(S(=O)(=O)c2ccc(Cl)c(C(=O)Nc3ccc(OC(F)F)cc3)c2)CC1	8	-1	1	-13	-33*
O=C(Nc1cc(S(=O)(=O)N2CCCCC2)ccc1Cl)c1ccccc1NS(=O)(=O)c1ccc(F)cc1	17	18	0	-3	-33*
Cc1ccc(OCC(=O)Nc2cccc(S(=O)(=O)NC3=NCCCCC3)c2)cc1C	10	19	-7	-1	6
Cn1c(SCC(N)=O)nc2c([nH]c3ccccc32)c1=O	0	·	·	1	4
NC(N)=Nc1cc2ccccc2c2ccccc12	0	-7	-2	-8	-70*
Cc1cccc(-n2cc(-c3ccccc3)c3c(=O)[nH]cnc32)c1	-1	1	12	-8	-45*
O=[N+]([O-])c1cc(S(=O)(=O)N2CCCC2)ccc1OCCOc1ccccc1	35*	5	-2	·	-11

High-throughput results as filed in PubChem.
